ChEMBL document CHEMBL5606460, “ASAP - DENV-2 NS2B-NS3 protease fluorescence single point” (2024)
About 110 (5.5%) of roughly 2,000 compounds showed an effect of 50% or more. This excerpt belongs to a sample that is enriched for strong results.

Molecular target: Genome polyprotein (dengue virus type 2) (UniProt P29990)
[1] = Thailand/16681/1984, Concentration 25.0 uM, Number of replicates 1.0

SMILES: COc1ccccc1OCCn1cc(C2CCNCC2)c(C)n1
- inhibition (Thailand/16681/1984, Concentration 49.5 uM, Number of replicates 2.0, Standard deviation 0.4008605306484476 %): -1.35%
- inhibition (Thailand/16681/1984, Concentration 99.01 uM, Number of replicates 2.0, Standard deviation 0.8515456477601485 %): 0.612%
- inhibition (Thailand/16681/1984, Concentration 198.0 uM, Number of replicates 2.0, Standard deviation 0.3007587308619815 %): 2.21%

SMILES: N[C@H]1CC[C@H](NC(=O)[C@@H](NC(=O)OCc2ccccc2)c2ccc(OCc3ccccc3)cc2)C1
- inhibition (Thailand/16681/1984, Concentration 49.5 uM, Number of replicates 2.0, Standard deviation 0.9979193615621401 %): -9.06%
- inhibition (Thailand/16681/1984, Concentration 49.5 uM, Number of replicates 2.0, Standard deviation 5.780389191288721 %): -6.13%
- inhibition (Thailand/16681/1984, Concentration 99.01 uM, Number of replicates 2.0, Standard deviation 0.21863424783935215 %): -6.77%
- inhibition (Thailand/16681/1984, Concentration 99.01 uM, Number of replicates 2.0, Standard deviation 4.8738871027899835 %): -4.83%
- inhibition (Thailand/16681/1984, Concentration 198.0 uM, Number of replicates 2.0, Standard deviation 0.20009536646595624 %): 3.56%
- inhibition (Thailand/16681/1984, Concentration 198.0 uM, Number of replicates 2.0, Standard deviation 2.9330264990309507 %): 6.71%

SMILES: Cn1cc(NC(=O)c2ccccc2C(F)(F)F)c(-c2ccc(O)cc2)n1
- inhibition (Thailand/16681/1984, Concentration 49.5 uM, Number of replicates 2.0, Standard deviation 1.4149767575059302 %): -3.58%
- inhibition (Thailand/16681/1984, Concentration 99.01 uM, Number of replicates 2.0, Standard deviation 0.6191126751592 %): -2.21%
- inhibition (Thailand/16681/1984, Concentration 198.0 uM, Number of replicates 2.0, Standard deviation 0.2617465963559337 %): -3.21%

SMILES: O=C1C[C@@H](NS(=O)(=O)c2ccc(Oc3ccccc3Cl)cc2)CCN1
- inhibition (Thailand/16681/1984, Concentration 49.5 uM, Number of replicates 2.0, Standard deviation 1.1905021365747266 %): -5.52%
- inhibition (Thailand/16681/1984, Concentration 99.01 uM, Number of replicates 2.0, Standard deviation 1.0784606403673063 %): -3.29%
- inhibition (Thailand/16681/1984, Concentration 198.0 uM, Number of replicates 2.0, Standard deviation 1.453680839379123 %): -1%

SMILES: O=C(NCC1CC1)c1cc(Cl)ccc1NS(=O)(=O)c1ccc(Oc2ccccc2Cl)cc1
- inhibition (Thailand/16681/1984, Concentration 49.5 uM, Number of replicates 2.0, Standard deviation 0.6779748794958176 %): 77.8%
- inhibition (Thailand/16681/1984, Concentration 99.01 uM, Number of replicates 2.0, Standard deviation 0.21598068225710626 %): 88.2%
- inhibition (Thailand/16681/1984, Concentration 198.0 uM, Number of replicates 2.0, Standard deviation 0.009057863507173258 %): 87%

SMILES: O=C1NCC[C@@H]1CNS(=O)(=O)c1ccc(Oc2ccccc2Cl)cc1
- inhibition (Thailand/16681/1984, Concentration 49.5 uM, Number of replicates 2.0, Standard deviation 4.002985951466216 %): -0.264%
- inhibition (Thailand/16681/1984, Concentration 99.01 uM, Number of replicates 2.0, Standard deviation 4.526482853100752 %): 0.42%
- inhibition (Thailand/16681/1984, Concentration 198.0 uM, Number of replicates 2.0, Standard deviation 4.411103663666057 %): 2.4%

SMILES: O=C(NC[C@H]1CCCO1)c1cc(Cl)ccc1NS(=O)(=O)c1ccc(Oc2ccccc2Cl)cc1
- inhibition (Thailand/16681/1984, Concentration 49.5 uM, Number of replicates 2.0, Standard deviation 0.11391652520397291 %): 86.2%
- inhibition (Thailand/16681/1984, Concentration 99.01 uM, Number of replicates 2.0, Standard deviation 0.06140357500812747 %): 84.7%
- inhibition (Thailand/16681/1984, Concentration 198.0 uM, Number of replicates 2.0, Standard deviation 0.13037604965923533 %): 79.4%

SMILES: O=C(N[C@H]1CCNC1=O)c1cc(Cl)ccc1NS(=O)(=O)c1ccc(Oc2ccccc2Cl)cc1
- inhibition (Thailand/16681/1984, Concentration 49.5 uM, Number of replicates 2.0, Standard deviation 0.36576586141779044 %): 30.3%
- inhibition (Thailand/16681/1984, Concentration 99.01 uM, Number of replicates 2.0, Standard deviation 0.2318278972972024 %): 51.8%
- inhibition (Thailand/16681/1984, Concentration 198.0 uM, Number of replicates 2.0, Standard deviation 0.7755829345495912 %): 18.9%

SMILES: O=C1NCCC[C@@H]1CNS(=O)(=O)c1ccc(Oc2ccccc2Cl)cc1
- inhibition (Thailand/16681/1984, Concentration 49.5 uM, Number of replicates 2.0, Standard deviation 0.9940716071741866 %): -2.68%
- inhibition (Thailand/16681/1984, Concentration 99.01 uM, Number of replicates 2.0, Standard deviation 0.27557480876496404 %): -0.801%
- inhibition (Thailand/16681/1984, Concentration 198.0 uM, Number of replicates 2.0, Standard deviation 0.9840594547230297 %): 1.79%

SMILES: O=C1C[C@@H](CNC(=O)c2cc(Cl)ccc2NS(=O)(=O)c2ccc(Oc3ccccc3Cl)cc2)CN1
- inhibition (Thailand/16681/1984, Concentration 49.5 uM, Number of replicates 2.0, Standard deviation 1.683767946709369 %): 12.4%
- inhibition (Thailand/16681/1984, Concentration 99.01 uM, Number of replicates 2.0, Standard deviation 0.12281254481286434 %): 57.2%
- inhibition (Thailand/16681/1984, Concentration 198.0 uM, Number of replicates 2.0, Standard deviation 0.21046989752060982 %): 53.6%

SMILES: C[C@H](NC(=O)C1CCN(c2ccc(C=O)cc2)CC1)c1ccc(Br)cc1
- inhibition [1]: 12.7%

SMILES: O=C(N[C@@H](C(=O)NC1CCNCC1)c1ccc(OCc2ccccc2)cc1)OCc1ccccc1
- inhibition (Thailand/16681/1984, Concentration 49.5 uM, Number of replicates 2.0, Standard deviation 0.04752487067458113 %): -0.225%
- inhibition (Thailand/16681/1984, Concentration 99.01 uM, Number of replicates 2.0, Standard deviation 0.6611370067327399 %): -0.49%
- inhibition (Thailand/16681/1984, Concentration 198.0 uM, Number of replicates 2.0, Standard deviation 1.22541945186685 %): 2.06%

SMILES: CNc1ccccc1C(=O)Nc1cccc2c(CO)cc(C)nc12
- inhibition (Thailand/16681/1984, Concentration 49.95 uM, Number of replicates 2.0, Standard deviation 1.7606224720878931 %): -0.213%
- inhibition (Thailand/16681/1984, Concentration 99.9 uM, Number of replicates 2.0, Standard deviation 1.1796035516056886 %): 2.15%

SMILES: Cc1cc(N)c2cccc(F)c2n1
- inhibition (Thailand/16681/1984, Concentration 49.95 uM, Number of replicates 2.0, Standard deviation 2.207074007413848 %): -9.77%
- inhibition (Thailand/16681/1984, Concentration 99.9 uM, Number of replicates 2.0, Standard deviation 2.035147234269057 %): -9.31%

SMILES: Cn1cc(NC(=O)c2ccccc2C(F)(F)F)c(-c2ccc(N)nc2)n1
- inhibition (Thailand/16681/1984, Concentration 49.5 uM, Number of replicates 2.0, Standard deviation 0.02318042950620363 %): -3.62%
- inhibition (Thailand/16681/1984, Concentration 99.01 uM, Number of replicates 2.0, Standard deviation 0.5795125921164253 %): -3.54%
- inhibition (Thailand/16681/1984, Concentration 198.0 uM, Number of replicates 2.0, Standard deviation 2.685074924440845 %): -2.16%

SMILES: O=C(c1ccc2c(c1)B(O)OC2)N1CCN[C@H](c2ccc(Cl)cc2)C1
- inhibition (Thailand/16681/1984, Concentration 49.5 uM, Number of replicates 2.0, Standard deviation 1.1051975895382533 %): -1.33%
- inhibition (Thailand/16681/1984, Concentration 99.01 uM, Number of replicates 2.0, Standard deviation 0.5109273627094355 %): -1.22%
- inhibition (Thailand/16681/1984, Concentration 198.0 uM, Number of replicates 2.0, Standard deviation 0.04393612974415127 %): -0.309%

SMILES: Cc1n[nH]cc1-c1ccccc1C(=O)Nc1cnn(C)c1
- inhibition (Thailand/16681/1984, Concentration 49.5 uM, Number of replicates 2.0, Standard deviation 1.4825862030761958 %): -4.22%
- inhibition (Thailand/16681/1984, Concentration 99.01 uM, Number of replicates 2.0, Standard deviation 3.6856999240165664 %): -5.61%
- inhibition (Thailand/16681/1984, Concentration 198.0 uM, Number of replicates 2.0, Standard deviation 2.662860479629087 %): -5.61%

SMILES: Cc1ccc(NC(=O)C2CCN(c3ccc(C=O)cc3)CC2)cc1Br
- inhibition [1]: 8.71%

SMILES: CC(C)Cn1cccc(C(=O)Nc2ccncc2C(F)(F)F)c1=O
- inhibition (Thailand/16681/1984, Concentration 49.5 uM, Number of replicates 2.0, Standard deviation 5.23322293563183 %): -3.89%
- inhibition (Thailand/16681/1984, Concentration 99.01 uM, Number of replicates 2.0, Standard deviation 0.16283923825626637 %): -4.73%
- inhibition (Thailand/16681/1984, Concentration 198.0 uM, Number of replicates 2.0, Standard deviation 1.971758036933884 %): -6.94%

SMILES: O=Cc1ccc(N2CCC(C(=O)N3CCN(C(=O)[C@H]4COc5ccccc5O4)CC3)CC2)cc1
- inhibition [1]: 13%

SMILES: NCc1cccc(NC(=O)[C@H]2CC(F)(F)CN2C(=O)OCc2ccccc2)c1
- inhibition (Thailand/16681/1984, Concentration 49.5 uM, Number of replicates 2.0, Standard deviation 3.8817212285914895 %): -3.13%
- inhibition (Thailand/16681/1984, Concentration 99.01 uM, Number of replicates 2.0, Standard deviation 4.048573795130085 %): -2.21%
- inhibition (Thailand/16681/1984, Concentration 198.0 uM, Number of replicates 2.0, Standard deviation 4.090127173867097 %): -1.49%

SMILES: O=Cc1ccc(N2CCC(C(=O)N(Cc3ccco3)Cc3cccs3)CC2)cc1
- inhibition [1]: 11%

SMILES: Cc1cc(CO)c2cccc(NC(=O)c3ccc(N)nn3)c2n1
- inhibition (Thailand/16681/1984, Concentration 49.95 uM, Number of replicates 2.0, Standard deviation 1.176901179972867 %): 11%
- inhibition (Thailand/16681/1984, Concentration 99.9 uM, Number of replicates 2.0, Standard deviation 1.886285239678155 %): 19.5%

SMILES: C[C@@H](Cc1ccc(C(F)(F)F)cc1)NC(=O)C1CCN(c2ccc(C=O)cc2)CC1
- inhibition [1]: 8.27%

SMILES: O=Cc1ccc(N2CCC(C(=O)NCC34CC5CC(CC(C5)C3)C4)CC2)cc1
- inhibition [1]: 11.8%
